Data: article PMC7862700, “An all-to-all approach to the identification of sequence-specific readers for epigenetic DNA modifications on cytosine”

Assays:
Experiment in all cases: DAPPL (digital affinity profiling via proximity ligation, sequencing); 10 mM Tris-HCl pH 7.5, 50 mM NaCl, 1 mM DTT, 4% glycerol, room temperature, 30 min; GST-TFs on glutathione beads, 16-mer random dsDNA library, 0.1% formaldehyde crosslink after washing; high values mean tight binding
Conditions in all cases: protein: recombinant; tags: N-terminal GST; dsDNA, one strand shown
[1] = target: ETV1 (Homo sapiens, UniProt P50549 1-477)
ETV1, sequence (P50549 whole entry, the tested form may be a part): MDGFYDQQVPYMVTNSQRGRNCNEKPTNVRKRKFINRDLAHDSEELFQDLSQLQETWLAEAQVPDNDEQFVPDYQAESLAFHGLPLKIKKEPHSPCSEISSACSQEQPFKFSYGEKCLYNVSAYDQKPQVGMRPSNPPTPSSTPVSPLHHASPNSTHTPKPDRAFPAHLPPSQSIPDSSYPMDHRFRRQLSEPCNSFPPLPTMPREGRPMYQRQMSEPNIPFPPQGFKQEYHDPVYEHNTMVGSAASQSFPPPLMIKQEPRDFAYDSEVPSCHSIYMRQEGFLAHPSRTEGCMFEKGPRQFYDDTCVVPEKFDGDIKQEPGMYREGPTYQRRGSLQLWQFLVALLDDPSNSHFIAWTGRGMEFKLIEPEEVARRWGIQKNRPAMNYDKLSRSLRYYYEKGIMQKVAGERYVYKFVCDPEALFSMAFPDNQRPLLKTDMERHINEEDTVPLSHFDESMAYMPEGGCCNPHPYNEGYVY
How it was run: (§1)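 Human transcription factors fused to GST were expressed in yeast, captured on glutathione beads, given DNA barcodes and pooled with a GST-only negative control. Pools were incubated with 200 nmole of a 16-mer random double-stranded DNA library in Tris/NaCl/DTT/glycerol buffer at room temperature for 30 min. They were then washed, crosslinked with 0.1% formaldehyde, proximity-ligated (BsaI/T4 ligase, 1 h, 37 °C), PCR-amplified and sequenced on an Illumina NextSeq500. Binding signal is each 6-mer's read frequency for a factor divided by its frequency for the GST control.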

[2] = target: T1, ERF (Homo sapiens, UniProt P50548 1-548)
T1 sequence: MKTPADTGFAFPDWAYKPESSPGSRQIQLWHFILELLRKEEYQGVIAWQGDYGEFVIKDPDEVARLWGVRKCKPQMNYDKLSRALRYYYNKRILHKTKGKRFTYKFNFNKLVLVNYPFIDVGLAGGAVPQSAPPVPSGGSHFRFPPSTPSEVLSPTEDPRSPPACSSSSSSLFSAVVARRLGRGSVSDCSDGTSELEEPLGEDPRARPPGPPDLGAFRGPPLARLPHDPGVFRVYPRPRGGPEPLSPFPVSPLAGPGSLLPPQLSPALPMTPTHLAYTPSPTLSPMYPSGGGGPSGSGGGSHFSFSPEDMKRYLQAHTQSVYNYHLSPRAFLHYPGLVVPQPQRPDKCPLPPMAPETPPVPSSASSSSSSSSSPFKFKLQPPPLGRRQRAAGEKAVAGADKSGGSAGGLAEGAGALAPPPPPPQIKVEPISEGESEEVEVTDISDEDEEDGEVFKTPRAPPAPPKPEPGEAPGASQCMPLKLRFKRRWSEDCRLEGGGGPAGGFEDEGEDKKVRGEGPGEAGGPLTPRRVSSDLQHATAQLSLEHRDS
How it was run: as §1

[3] = target: T2, ETV3L (Homo sapiens, UniProt Q6ZN32 1-361)
T2 sequence: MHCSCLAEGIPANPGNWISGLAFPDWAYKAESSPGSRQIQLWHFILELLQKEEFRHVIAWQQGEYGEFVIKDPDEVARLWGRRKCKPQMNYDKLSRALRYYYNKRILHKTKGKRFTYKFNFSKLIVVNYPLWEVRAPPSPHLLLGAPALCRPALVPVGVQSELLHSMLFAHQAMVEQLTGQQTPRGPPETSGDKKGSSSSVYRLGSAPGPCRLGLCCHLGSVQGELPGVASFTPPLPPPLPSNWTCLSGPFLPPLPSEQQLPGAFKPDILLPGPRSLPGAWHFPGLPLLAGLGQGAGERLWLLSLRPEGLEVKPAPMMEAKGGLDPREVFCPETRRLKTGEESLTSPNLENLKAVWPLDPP
How it was run: as §1

[4] = target: T3, ETS2 (Homo sapiens, UniProt P15036 1-469)
T3 sequence: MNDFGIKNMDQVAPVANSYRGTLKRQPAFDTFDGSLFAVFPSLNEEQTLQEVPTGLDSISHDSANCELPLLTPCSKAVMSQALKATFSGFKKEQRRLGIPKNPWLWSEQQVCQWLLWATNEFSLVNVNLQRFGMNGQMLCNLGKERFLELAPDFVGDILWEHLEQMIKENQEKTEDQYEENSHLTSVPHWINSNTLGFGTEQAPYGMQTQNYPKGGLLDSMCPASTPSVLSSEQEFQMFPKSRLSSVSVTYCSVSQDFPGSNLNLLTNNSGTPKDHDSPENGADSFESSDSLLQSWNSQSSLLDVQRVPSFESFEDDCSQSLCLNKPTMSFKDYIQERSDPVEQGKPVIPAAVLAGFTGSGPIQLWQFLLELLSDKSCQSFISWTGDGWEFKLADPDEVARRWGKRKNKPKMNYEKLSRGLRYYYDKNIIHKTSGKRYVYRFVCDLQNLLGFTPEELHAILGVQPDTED
How it was run: as §1

[5] = target: T4, SPDEF (Homo sapiens, UniProt O95238 1-335)
T4 sequence: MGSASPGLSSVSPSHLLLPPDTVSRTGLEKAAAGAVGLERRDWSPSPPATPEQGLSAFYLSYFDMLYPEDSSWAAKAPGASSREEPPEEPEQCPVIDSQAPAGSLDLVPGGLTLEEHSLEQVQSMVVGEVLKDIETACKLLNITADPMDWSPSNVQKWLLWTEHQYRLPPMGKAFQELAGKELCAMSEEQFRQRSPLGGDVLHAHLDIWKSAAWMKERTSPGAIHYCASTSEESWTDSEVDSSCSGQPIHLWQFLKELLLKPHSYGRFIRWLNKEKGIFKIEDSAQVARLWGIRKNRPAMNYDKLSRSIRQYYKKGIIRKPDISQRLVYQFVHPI
How it was run: as §1

[6] = target: T5, ETV7 (Homo sapiens, UniProt Q9Y603 1-341)
T5 sequence: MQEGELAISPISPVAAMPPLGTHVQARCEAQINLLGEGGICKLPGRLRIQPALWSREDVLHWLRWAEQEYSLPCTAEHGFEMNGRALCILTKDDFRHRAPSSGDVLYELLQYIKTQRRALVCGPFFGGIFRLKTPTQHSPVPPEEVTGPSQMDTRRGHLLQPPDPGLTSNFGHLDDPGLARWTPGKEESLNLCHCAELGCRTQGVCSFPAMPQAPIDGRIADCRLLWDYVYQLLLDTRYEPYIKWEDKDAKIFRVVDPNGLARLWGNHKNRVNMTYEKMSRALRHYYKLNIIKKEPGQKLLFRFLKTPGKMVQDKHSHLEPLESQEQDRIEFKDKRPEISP
How it was run: as §1

[7] = target: T6, ELF5 (Homo sapiens, UniProt Q9UKW6-2 1-255)
T6 sequence: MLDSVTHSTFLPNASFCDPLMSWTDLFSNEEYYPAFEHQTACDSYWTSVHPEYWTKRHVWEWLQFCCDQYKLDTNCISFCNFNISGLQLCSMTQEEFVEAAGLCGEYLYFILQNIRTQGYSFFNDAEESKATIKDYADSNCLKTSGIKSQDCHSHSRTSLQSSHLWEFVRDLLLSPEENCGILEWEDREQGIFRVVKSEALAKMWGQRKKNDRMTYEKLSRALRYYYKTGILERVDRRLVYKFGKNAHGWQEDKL
How it was run: as §1

[8] = target: T7, ETV3 (Homo sapiens, UniProt P41162-2 1-143)
T7 sequence: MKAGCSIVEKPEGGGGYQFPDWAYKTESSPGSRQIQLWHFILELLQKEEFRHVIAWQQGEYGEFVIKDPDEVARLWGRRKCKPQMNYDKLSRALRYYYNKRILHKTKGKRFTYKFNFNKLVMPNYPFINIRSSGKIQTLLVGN
How it was run: as §1

[9] = target: ETV6 (Homo sapiens, UniProt P41212 1-452)
ETV6, sequence (P41212 whole entry): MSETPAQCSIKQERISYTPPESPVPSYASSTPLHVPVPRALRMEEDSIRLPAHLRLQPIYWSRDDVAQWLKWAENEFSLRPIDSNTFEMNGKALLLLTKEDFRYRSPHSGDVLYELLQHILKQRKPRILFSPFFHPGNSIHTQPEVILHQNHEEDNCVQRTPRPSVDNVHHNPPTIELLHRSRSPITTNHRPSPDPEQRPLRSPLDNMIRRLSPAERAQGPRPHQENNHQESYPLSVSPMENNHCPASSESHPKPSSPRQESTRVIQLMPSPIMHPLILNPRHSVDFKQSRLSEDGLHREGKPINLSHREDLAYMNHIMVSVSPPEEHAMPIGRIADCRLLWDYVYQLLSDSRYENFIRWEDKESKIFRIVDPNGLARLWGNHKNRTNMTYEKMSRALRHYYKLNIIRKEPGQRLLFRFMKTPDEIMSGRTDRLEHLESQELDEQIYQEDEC
How it was run: as §1

AATTTA
binding signal [1]: 1.22 fold enrichment (6-mer frequency, TF over GST control) | binding signal [2]: 1.27 fold enrichment (6-mer frequency, TF over GST control) | binding signal [3]: 1.25 fold enrichment (6-mer frequency, TF over GST control) | binding signal [4]: 1.18 fold enrichment (6-mer frequency, TF over GST control) | binding signal [5]: 1.12 fold enrichment (6-mer frequency, TF over GST control) | binding signal [6]: 1.28 fold enrichment (6-mer frequency, TF over GST control) | binding signal [7]: 1.26 fold enrichment (6-mer frequency, TF over GST control) | binding signal [8]: 1.22 fold enrichment (6-mer frequency, TF over GST control) | binding signal [9]: 1.33 fold enrichment (6-mer frequency, TF over GST control)
